ClpP mod: qHTS Assay for Activators of ClpP; AID 651965, 2013; Potency, µM (doses to about 57.5 µM), for the others: at the top dose activity change, negative = active; 340,000 compounds, 1.9% hits; ATP-dependent Clp protease proteolytic subunit (Bacillus subtilis (strain 168)), P80244; purified B. subtilis ClpP, FRET peptide cleavage, 20 min; active = well fitted falling curve with a large enough effect; inconclusive = small, poorly fitted or top-dose-only effect; inactive = no such curve, though single readings can be large or run the other way; note: the source files actives as falling curves though it sought activators and does not explain the sign; nearly all actives have a fitted effect of over 65% in size
Target sequence (P80244 whole entry, looked up): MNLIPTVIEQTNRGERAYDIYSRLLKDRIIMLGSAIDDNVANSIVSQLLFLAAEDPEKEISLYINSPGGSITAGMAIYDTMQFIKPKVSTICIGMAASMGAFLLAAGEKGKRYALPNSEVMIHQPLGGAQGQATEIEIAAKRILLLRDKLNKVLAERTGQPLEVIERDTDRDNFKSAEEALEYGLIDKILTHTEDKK
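FRET quenching reversal measured ClpP activation: 10 microg/mL B. subtilis ClpP at pH 8 with the FRET-FV decapeptide, read at 430 nm after 320 nm excitation. The 20-min minus 0-min signal was scaled between DMSO/no-enzyme wells and ADEP (5.8 microM final).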
PINK1 expr mod: changes PINK1 expression; PINK1 immunofluorescence, high-content cytometry, 24 h; Potency, µM (titrated, usually from 76.6 µM), for inactives: top-dose activation (PINK1 increase), actives largely listed as activators; 410,000 compounds, 0.2% hits; active = well fitted activation curve with a large enough effect; inconclusive = small, poorly fitted or top-dose-only effect; cell line not stated here; note: % of control where 0% means no effect; nearly all actives have a fitted effect of over 65% in size
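Cells are seeded, rested 12 hours, then given compound at five concentrations or DMSO for 24 hours. After fixation, blocking and antibody staining, PINK1 amount and mitochondrial localization are scored; CCCP serves as control.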
RORgamma inh: blocks mouse ROR gamma transcriptional activity; P51450; Drosophila S2 Gal4-RORgamma UAS-luciferase reporter, 20 h; Potency, µM (highest dose often 53.6 µM), without a hit: at the highest dose activity change, negative = inhibition, hits mostly inhibitors; 310,000 compounds, 5.4% hits; note: % is set by controls: 0 for no effect and ±100 for the full control effect; nearly all actives have a fitted effect of over 60% in size
Target sequence (P51450 whole entry, looked up, the tested form may be a part): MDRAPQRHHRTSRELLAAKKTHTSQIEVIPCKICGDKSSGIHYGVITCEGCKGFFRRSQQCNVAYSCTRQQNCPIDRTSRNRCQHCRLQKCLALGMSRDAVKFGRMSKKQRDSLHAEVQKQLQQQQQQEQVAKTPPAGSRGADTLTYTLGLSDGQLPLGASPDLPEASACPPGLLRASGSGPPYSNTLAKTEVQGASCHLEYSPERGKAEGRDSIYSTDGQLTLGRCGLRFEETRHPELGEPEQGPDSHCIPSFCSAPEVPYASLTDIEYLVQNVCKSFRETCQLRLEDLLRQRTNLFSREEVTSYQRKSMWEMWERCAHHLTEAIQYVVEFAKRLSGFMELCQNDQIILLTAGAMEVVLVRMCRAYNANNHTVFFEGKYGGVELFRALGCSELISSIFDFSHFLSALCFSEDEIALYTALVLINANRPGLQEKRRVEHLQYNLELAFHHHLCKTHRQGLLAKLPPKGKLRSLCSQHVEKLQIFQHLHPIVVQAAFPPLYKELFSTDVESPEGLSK
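Luciferase reporter read in Schneider cells carrying Gal4-RORγ (mouse) and UAS-Photinus luciferase; cells given compound 1 h before 700 uM copper sulfate induction, then incubated 20 h at ambient temperature.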
Sfp inh: inhibitors of Bacillus subtilis Sfp phosphopantetheinyl transferase; Q9F4F7; Biochemical Sfp PPTase activity, qHTS; Potency, µM, for inactives: largest response in the series, negative = inhibition, hits mostly inhibitors; 310,000 compounds, 3.5% hits;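 note: the enzyme is Sfp with the accession as filed and its product quenches rhodamine fluorescence; 0% = enzyme reaction without inhibitor and -100% = no enzyme wells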
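Fluorescence-quenching assay with 15 nM Sfp, 5 uM rhodamine-CoA and 12.5 uM BHQ-2-labelled ybbR peptide in pH 7.6 Hepes/MgCl2 buffer. Enzyme was pre-incubated with compound for 15 min at room temperature. Rate was taken from the 30-min fluorescence change (525/598 nm).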
Epigenetic derep: epigenetic control regulation, reporter derepression; 280,000 compounds, 0.2% hits; Potency, µM (top dose mostly 53.9 µM), without a hit: top-dose GFP activation, usual class: activators; murine LDR cells, GFP reporter derepression, 30 h; note: % of control where 0% means no effect; nearly all actives have a fitted effect of over 60% in size
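Murine LDR cells carrying a silenced, genomically integrated CMV-driven GFP reporter were exposed to compound for 30 hours at 37 C. After PBS washes, GFP-positive cells (20–120 um objects) were counted by laser-scanning microplate cytometry.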
VP16 counter: inhibits Gal4-VP16 luciferase reporter, ROR gamma counter-screen; Potency, µM (highest dose often 53.6 µM), without a hit: at the highest dose activity, negative = inhibition, most hits filed as inhibitors; 310,000 compounds, 3.5% hits; Drosophila S2 Gal4-VP16 UAS-luciferase, luminescence, 20 h;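 note: Gal4-VP16 expression switched on by copper sulfate through the metallothionein promoter; % is set by controls: 0 for no effect and ±100 for the full control effect; nearly all actives have a fitted effect of over 50% in size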
Starred values were filed as active, the others as inactive; ? = inconclusive; · = no result given; ! = not active in a repeat; [ ] = another dose, or the depositor's remark. A selection: hits, their analogues and other compounds. The true share with any hit is near 8.1%. Unless noted, calls come from the whole dose curve; as a rule, active = well fitted curve in the direction sought with a large enough effect; inconclusive = small, poorly fitted or top-dose-only effect, or another doubt; inactive = no such curve, though single readings can be large; an effect the other way counts as inactive or inconclusive. Potency is the fitted concentration of half-maximal effect.

SMILES	ClpP mod	PINK1 expr mod	RORgamma inh	Sfp inh	Epigenetic derep	VP16 counter
O=C1C2C3c4ccccc4C(c4ccccc43)[C@@H]2c2nc3ccccc3n21 (stereo partly drawn)	-3%	3%	11µM*	5%	-1%	-9%
CCCc1ccc(-c2ccc(/C=C/C(=O)O)cc2)nc1	?	4%	0.16µM*	1%	-1%	?
CC(CCc1ccccc1)NC(=O)CN1CCN(Cc2ccccc2)C1=O (stereo not drawn)	-1%	4%[38.3 µM]	22%	17%	-1%	-6%
Cc1ccc(-n2ncc(C(=O)NCCCN3CCc4ccccc4C3)c2C2CCN(C(=O)OC(C)(C)C)CC2)c(C)c1	0%	1%	·	·	-1%	·
O=C(N/N=C/c1cccc2ccccc12)c1ccncc1	0%	1%	-22%	-4%	·	-4%
CCCCCCCCCCCCOCC1CO1 (stereo not drawn)	·	·	-3%	·	·	-1%
O=c1ccc2ccc(OS(=O)(=O)O)cc2o1	·	·	-4%	5%	·	7%
CC1=CC(C)(C)N(C(=O)CNC2CCCCC2)c2cc(C)ccc21	·	?	-28%	79µM*	0%	5%
O=[N+]([O-])c1ccccc1-c1ccc(CN2CCN(c3ccccc3)CC2)o1	·	1%	-5%	?	·	2%
Cc1ccc(NC(=O)c2cc(-c3ccco3)nc3ccccc23)cc1S(=O)(=O)N1CCOCC1	?	3%	-9%	-10%	1%	-12%
O=C(NC(=S)Nc1ccccc1)C1CCCCC1	0%	5%	2.8µM*	?	·	4µM*
COc1cc2c(NC3CCN(C)CC3)nc(N3CCCN(C)CC3)nc2cc1OCCCN1CCOCC1	4%	-1%	·	·	·	·
CNC(=S)N/N=C/c1ccccc1Cl	?	2%	4µM*	-23%	-1%	5.6µM*
S=c1[nH]nc(CSCc2ccccc2Cl)n1C1CCCCC1	-3%	-2%	0.5µM*	13%	0%	?
Cc1ccccc1CNC(=O)c1cnc2sc(N3CCC(C)CC3)nn2c1=O	1%	1%	·	·	-3%	·
Cc1cc(=O)n2[nH]c(-c3ccc(Cl)cc3)cc2n1	28µM*	-2%	?	2%	-1%	?
Cc1ccc2cc(C(c3nnnn3C3CCCC3)N3CCOCC3)c(=O)[nH]c2c1C (stereo not drawn)	?	-2%[38.3 µM]	-11%	5%	-1%	0%
Cc1ccc(/C=N/Nc2nnc(Cc3ccccc3)c(=O)[nH]2)o1	·	5%	?	0%	-3%	-3%
Cc1cc(Oc2ccc(Cl)cc2)nc(-c2ccccn2)n1	·	0%	0.63µM*	13%	2%	5.6µM*
COc1ccc(CNC(=O)COC(=O)c2cc(-c3ccc(Cl)s3)nc3ccccc23)cc1	25µM*	14%	15%	-11%	0%	1%
C(=C\c1ccnc2ccccc12)/c1ccc2ccccc2n1	5%	·	·	·	·	·
COc1ccc(-c2cn3c(n2)sc2cc(C(=O)NC(C)C45CC6CC(CC(C6)C4)C5)ccc23)cc1 (stereo not drawn)	-30%	3%	·	·	0%	·
COCc1ccc(O)c2ncccc12	1%	1%	6.3µM*	-3%	4.5µM*	3.2µM*
CCOC(=O)c1nnn(CC(=O)N2N=C(c3cc(C)ccc3C)CC2c2ccc(OC)cc2)c1C(=O)OCC (stereo not drawn)	-14%	-1%	-15%	19%	1%	-13%
Cc1ccccc1C(=O)N1CCN(c2ccc(NC(=S)NC(=O)c3ccco3)cc2)CC1	-2%	-2%	16µM*	12%	·	?
SMILES	ClpP mod	PINK1 expr mod	RORgamma inh	Sfp inh	Epigenetic derep	VP16 counter
CN(C)c1ccc(/C=C/c2cc3ccccc3cn2)cc1	-4%	·	·	·	·	·
O=c1[nH]c(Nc2nc3ccccc3o2)nc2c1CCCC2	-1%	9%[38.3 µM]	4µM*	14%	-1%	10µM*
COC(=O)c1ccccc1NC(=S)N1CCN(c2ccccc2)CC1	0%	-2%	-23%	0%	·	0%
CC(C=O)Cc1ccc(C(C)(C)C)cc1 (stereo not drawn)	·	·	25%	·	·	-1%
O=C(NC1=NCCS1)c1csc2ccccc12	-26%	2%[38.3 µM]	7.9µM*	-4%	3%	?
O=C(CCSCCc1ccccn1)Nc1ccccc1C(F)(F)F	-4%	0%	·	·	-1%	·
Nn1c(SCC(=O)NCc2ccccc2)nnc1C1CC1	0%	5µM*	-10%	7%	5%	-15%
Cc1cc(-n2c(SCC(=O)Nc3ccc(F)c(F)c3)nc3n[nH]c(C)c3c2=N)ccc1Cl	3%	2%	-44%	20%	·	?
COc1ccc(-c2nc3cnc(N(C)C)nc3n(C[C@H]3CCCO3)c2=O)cc1	·	1%	-16%	24%	·	1%
O=C(Nc1ccc2ccccc2c1)c1onc2c1CCCC2	0%	1%	14µM*	-18%	-1%	?
Cc1sc2nc(-c3cccs3)nc(N3CCCN(C)CC3)c2c1C	·	·	-11%	56µM*	-7%	-10%
CCc1ccc(S(=O)(=O)c2nnn3c2nc(NCc2cccc(OC)c2)c2cc(Cl)ccc23)cc1	4%	0%	·	·	0%	·
COc1ccc(O)c(/C=N/Nc2nc(C)cc(-c3ccccc3)n2)c1	·	3%	·	·	·	·
C(=N\Nc1nc2ccccc2s1)/c1cccs1	-2%	-2%[38.3 µM]	1.3µM*	-29%	2%	3.2µM*
CC(=O)N1C(=O)c2cccc3cccc(c23)C(=O)N1C(C)=O	25µM*	1%	-31%	9%	2%	-8%
COc1ccc(OCC(=O)N2N=C(C)CC2(O)C(F)(F)F)cc1 (stereo not drawn)	·	-1%	6.3µM*	21%	3%	?
N#Cc1c(N)sc(=S)c2c1CCCC2	0%	1%	-13%	32µM*	0%	9%
COc1ccc(N2C(=O)[C@@H]3C[C@H]2CN3Cc2cccn2-c2ccc(Cl)cn2)c(C)c1	·	0%	·	·	·	·
CCOc1cc(-c2nnc(-c3ccco3)o2)cc(OCC)c1OCC	22µM*	12%[38.3 µM]	-1%	-2%	-1%	4%
COc1ccc(N2CCN(C3(c4ccccc4)C(=O)c4ccccc4C3=O)CC2)cc1	-11%	1%	·	·	2%	·
COCCN1C(=S)N[C@@H](c2cccc(F)c2)C(C(=O)OC)=C1C	·	·	3.5µM*!	11%	·	11µM*!
COc1ccc(NC(=S)N2CCN(c3ccc([N+](=O)[O-])cc3)CC2)cc1OC	·	0%	?	22µM*	-2%	7.1µM*
CS(=O)(=O)NCCNc1ncc(C(F)(F)F)cc1Cl	·	1%	16%	13%	1%	-7%

High-throughput results: PubChem, National Center for Advancing Translational Sciences (NCATS)
